Screens as filed in PubChem BioAssay.
CYP2C9 act: human CYP2C9 activators, primary screen, biochemical, luminescence. Cytochrome P450 2C9 (Homo sapiens), P11712. recombinant CYP2C9, luciferin-H conversion; hits give high values; factor 1 = untreated enzyme, 0 = blocked. activation factor at 5 µM. 96,000 tested, 1.4% active. AID 1024, 2008;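 active means activation factor of 2 or more for CYP2C9 at a 5 µM dose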
CYP2C19 inhib: blockers of cytochrome P450 2C19 activity – biochemical, luminescence, ADME assay, primary screen; CYP2C19 Supersomes, luciferin-H EGE luminescence, 30 min; inhibition, % at 5 µM; 96,000 tested, 21% active; AID 778, 2007;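 active means CYP2C19 inhibition above a set limit at 5 µM in the primary screen, cut at about 50% in these data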
Cav32 inh: Cav3.2 calcium influx blockers – cell-based, Fluo-4 calcium fluorescence, FDSS, MLSMR library, primary screen | AID 449739, 2010 | B-score at 10 µM | Cav3.2-expressing cells; hits give low values | Voltage-dependent T-type calcium channel subunit alpha-1H (Homo sapiens), O95180 | 100,000 tested, 4% active;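 active means single-dose well whose peak fluorescence ratio is a statistical outlier from its plate by either plate-standardised score or position-corrected B-score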
CYP2C9 inh: blockers of cytochrome P450 2C9 activity – biochemical, luminescence, ADME assay, primary screen | 96,000 tested, 20% active | inhibition, % at 5 µM | P11712 | CYP2C9 Supersomes, luciferin-H conversion;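 active means blocking of liver enzyme CYP2C9 beyond about 50% at 5 µM, limit read from the data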
CYP2C19 activ: human CYP2C19 activators, primary screen, biochemical, luminescence. Cytochrome P450 2C19 (Homo sapiens), P33261. recombinant CYP2C19, luciferin-H EGE luminescence; hits give high values; 0 = fully inhibited enzyme, 1 = untreated enzyme. AID 1025, 2008. 96,000 tested, under 10 active. activation factor at 5 µM;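 active means activation factor of at least 2 at 5 µM in the primary screen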
Pyk2 oligo antag: antagonists of Pyk2 self-association, primary screen, Q293 cells, FERM NanoBiT luminescence, HTS. Protein-tyrosine kinase 2-beta (Homo sapiens), Q14289. hits give low values. z-score (the deposit names both 25 µM and 10 µM). 99,000 tested, 0.83% active. AID 1347419, 2020;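 active means Z-score of -3 or lower, scaled per plate to the spread of control and sample wells; inactive means z-score above -3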;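 further: negative z-score means lost luminescence so less FERM oligomerization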
Target sequence (Q14289 whole entry, looked up): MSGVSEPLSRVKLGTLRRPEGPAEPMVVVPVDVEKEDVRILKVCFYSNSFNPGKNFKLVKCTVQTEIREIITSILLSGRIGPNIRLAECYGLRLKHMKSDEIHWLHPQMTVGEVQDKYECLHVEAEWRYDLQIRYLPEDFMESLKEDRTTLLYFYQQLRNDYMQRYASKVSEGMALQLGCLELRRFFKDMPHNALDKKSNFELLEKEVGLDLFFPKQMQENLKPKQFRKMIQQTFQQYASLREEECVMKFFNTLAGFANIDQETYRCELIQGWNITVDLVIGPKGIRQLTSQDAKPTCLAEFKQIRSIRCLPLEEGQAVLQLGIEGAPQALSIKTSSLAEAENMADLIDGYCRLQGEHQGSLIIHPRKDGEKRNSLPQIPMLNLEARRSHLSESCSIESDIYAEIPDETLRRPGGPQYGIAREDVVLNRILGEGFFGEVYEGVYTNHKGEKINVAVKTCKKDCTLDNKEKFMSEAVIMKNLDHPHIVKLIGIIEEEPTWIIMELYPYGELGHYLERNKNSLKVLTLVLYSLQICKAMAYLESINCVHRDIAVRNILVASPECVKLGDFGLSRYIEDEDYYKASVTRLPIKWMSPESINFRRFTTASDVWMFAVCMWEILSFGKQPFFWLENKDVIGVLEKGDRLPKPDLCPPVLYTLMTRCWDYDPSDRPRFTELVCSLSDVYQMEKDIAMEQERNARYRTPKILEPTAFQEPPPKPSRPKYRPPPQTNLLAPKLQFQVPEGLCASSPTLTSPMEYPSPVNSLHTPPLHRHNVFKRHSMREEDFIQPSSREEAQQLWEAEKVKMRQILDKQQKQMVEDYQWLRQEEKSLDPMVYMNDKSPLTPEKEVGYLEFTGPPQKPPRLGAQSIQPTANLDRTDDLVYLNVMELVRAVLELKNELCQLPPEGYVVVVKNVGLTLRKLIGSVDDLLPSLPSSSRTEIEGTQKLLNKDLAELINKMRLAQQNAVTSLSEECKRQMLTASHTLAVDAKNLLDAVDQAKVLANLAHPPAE
Hits are given with their value; - = inactive; . = no result given. Shown are actives, neighbours in structure and some others; about 27% of the full set was active somewhere.

SMILES	CYP2C9 act	CYP2C19 inhib	Cav32 inh	CYP2C9 inh	CYP2C19 activ	Pyk2 oligo antag
CCc1ccc(OCC(=O)NC(=S)Nc2ccc(F)cc2)c(Br)c1	-	-	-	-	-	-
C=CCn1c(CCCOc2ccc(Cl)cc2Cl)nnc1SCC(=O)Nc1nccs1	-	-	-	-	-	-
Fc1ccc(SCCc2ccncc2)cc1	-	97	-	82	-	-
Fc1ccc(Nc2nc(Oc3ccccc3F)nc(N3CCCC3)n2)cc1	-	-	-	-	-	-
COc1cc2c(cc1OC)C(c1ccc(-c3ccc(Cl)cc3Cl)o1)=NCC2	-	-	.	56	-	-
C/C(=N/NC(=O)c1cc2ccccc2cc1O)C1C(=O)c2ccccc2C1=O	-	91	-5.9	98	-	-
COc1ccc(OC)c(NC(=O)CN(c2ccc(OC)c(Cl)c2)S(C)(=O)=O)c1	-	-	-	63	-	-
CCn1c(NCc2ccc(N(C)C)cc2)nc2ccccc21	-	72	-	-	-	-
Cn1c(SCc2ccc3c(c2)OCO3)nnc1-c1ccccc1	-	97.7	-	-	-	-
COc1cc2c(=O)nc3n(c2cc1OC)C(c1ccccc1)N=C(N)N3 (stereo not drawn)	-	-	.	-	-	.
CCCCN(CC)C(=O)CSc1nc2ccccc2c(=O)n1CC1COc2ccccc2O1 (stereo not drawn)	-	-	-	74	-	-
CCOc1ccc(CC2S/C(=N/c3ccccn3)NC2=O)cc1 (stereo not drawn)	-	72.0	-	-	-	-
CCOC(=O)c1ccc(NC(=O)COc2ccc(S(=O)(=O)NC(C)(C)C)cc2)cc1	.	.	-	.	.	-
CCOc1ccc(N2C(=O)CSC23CCCCC3)cc1	-	84	-	-	-	-
O=C(O)c1ccc(-c2ccc(Cl)cc2Cl)o1	-	-	-	-	-	-
O=C(Cn1ccc2ccccc2c1=O)NCCC(=O)N1CCN(c2cccc(Cl)c2)CC1	-	-	-	-	-	-
CCOC(=O)N1CCN(C(=O)c2ccc3nc(SCc4ccc(F)cc4)n(C)c3c2)CC1	-	-	.	65.4	-	-
COC(=O)CSc1nc2nc(C)c(Br)cc2[nH]1	-	-	-	-	-	-
S=c1nc(-c2ccco2)[nH][nH]1	-	-	-	-	-	-
CCCCCCn1c(SCC(=O)OC)nc2c1c(=O)[nH]c(=O)n2C	-	-	-	-	-	.
COc1ccc(C(=O)Nn2c(C3CCC3)nc3ccccc3c2=O)c(OC)c1	.	.	-	.	.	-
CCN(CC)C(=O)CC(c1ccc(OC)cc1)c1c(OC)cc(OC)c2ccc(=O)oc12 (stereo not drawn)	.	.	-	.	.	.
COC(=O)CN1C2(C#N)CCCCC2CC2CCCCC21C#N (stereo not drawn)	-	-	-	-	-	-
CCCCc1ccc(C2C(C#N)=C(N)SC(N)=C2C#N)s1	-	68	-	99	-	.
CC(C)(C)C1CCc2[nH]nc(C(=O)O)c2C1 (stereo not drawn)	-	-	-	-	-	-
SMILES	CYP2C9 act	CYP2C19 inhib	Cav32 inh	CYP2C9 inh	CYP2C19 activ	Pyk2 oligo antag
COc1ccc(OC)c2c1CCC2=O	.	.	-	.	.	-
COc1ccc(S(=O)(=O)N(CC(=O)Nc2cccnc2)c2ccccc2OC)cc1	-	53.7	-	93.7	-	-
COc1ccc(C(C(=O)NC(C)(C)C)N(C(=O)CNC(=O)c2cccs2)c2ccc(C)cc2)cc1OC (stereo not drawn)	-	-	.	-	-	-
O=C(COC(=O)c1ccc(Br)o1)NCc1cccs1	-	67	-	-	-	-
COc1cccc2sc(N(CCCN(C)C)C(=O)c3sc4ccccc4c3Cl)nc12	.	.	.	.	.	-
Cc1cc(C)nc(SCC(=O)Nc2ccccc2[N+](=O)[O-])n1	-	-	-	-	-	-
Cc1cc(=O)oc2cc(OC(C)C(=O)Nc3nccs3)ccc12 (stereo not drawn)	-	81.0	-	79.8	-	-
COc1cc(-c2nc(-c3ccccc3)c(-c3cccs3)[nH]2)cc(OC)c1OC	-	-	-	-	-	-3
O=C(c1cc2ccccc2o1)c1cccs1	-	-	-	51	-	-
COc1cccc(/C=N/n2cnnc2)c1OCc1ccccc1	-	-	-	-	-	-
Cc1ccc(-n2c(C)nc3c(cnn3-c3ccc(C)c(C)c3)c2=O)cc1C	-	-	-	-	-	.
CCOC(=O)N1CCN(c2c(NCc3ccc(Cl)cc3)c(=O)c2=O)CC1	-	-	-	64	-	.
COC(=O)c1ccccc1S(=O)(=O)N(Cc1ccco1)Cc1cc2cc(OC)ccc2[nH]c1=O	-	68	-	-	-	-
CCNC(=O)c1ccccc1-c1nc(-c2ccccc2Cl)no1	-	-	-	75.5	-	-
COc1cc(S(=O)(=O)N(Cc2cccs2)CC2CCCO2)ccc1-n1cnnn1 (stereo not drawn)	-	-	-	-	-	-
Cc1ccccc1NC(=S)N(C)C1(c2ccccc2Cl)CCCCC1=O (stereo not drawn)	-	69	-	-	-	-
Cn1cnnc1SCc1ccccc1	-	-	.	-	-	-
CCN(Cc1ccncc1)S(=O)(=O)c1ccc(C(C)=O)cc1	-	91	-	87	-	-
C/C(=N/NC(=O)c1cccs1)c1ccc(NC(=O)COc2ccc(Cl)cc2)cc1	-	-	-	-	-	-
Cc1noc(C)c1CSc1nnc(-c2ccccc2)n1N	-	64.6	-	-	-	-
O=C(NCc1ccccc1)c1cccc(COc2cccc(Cl)c2)c1	-	-	-	-	-	-
CCOC(=O)c1cn2nc(-c3ccc(OC)cc3)cc2nc1C1CCN(C(=O)OC(C)(C)C)CC1	-	-	-	63	-	-
COc1ccc(C2CC(=O)c3c(C)nc(N4CCN(Cc5ccccc5)CC4)nc3C2)cc1OC (stereo not drawn)	-	91	-	100	-	-
Cc1ccc(-c2ccc(OCC(=O)N3CCOCC3)cc2)cc1	-	-	-	-	-	-
CCC1CCC/C1=N\NC(=O)c1cc(C)[nH]n1 (stereo not drawn)	-	-	-	-	-	-
SMILES	CYP2C9 act	CYP2C19 inhib	Cav32 inh	CYP2C9 inh	CYP2C19 activ	Pyk2 oligo antag
Cc1ccc(C(C)C)c(OC(=O)/C=C/c2ccccc2)c1	-	-	-	-	-	-
Cc1ccc(S(=O)(=O)N2CCN(c3cc4c(cc3[N+](=O)[O-])n(C)c(=O)n4C)CC2)cc1	-	76	-	81	-	-
S=c1[nH]nc(Cc2cccs2)n1-c1ccccc1	-	-	.	-	-	-
CCOC(=O)c1cc(C)n(CCc2ccccc2)c1C	-	-	-3.8	-	-	-
CC(C)n1nnnc1SCC(=O)Nc1ccccc1N1CCOCC1	-	55.7	-	-	-	-
CC(=O)c1ccc(NC(=O)Nc2ccccc2)cc1	-	50	-	63	-	-
COCCNC(=O)CSc1nc2cc(OC)c(OC)cc2c(=O)n1Cc1ccco1	-	-	-	83	-	-
